RGS4 inhibitor – human RGS4 inhibition; Potency, µM (highest dose often 114 µM), without a hit: at the top dose activity change, negative = inhibition, hits mostly inhibitors; actives 0.039% (n = 390,000); AID 504845; Transcreener GDP fluorescence polarization, RGS4-accelerated GTP hydrolysis; P49798; note: potency is the fitted concentration of half-maximal effect; % is set by controls: 0 for no effect and ±100 for the full control effect; nearly all actives have a fitted effect of over 75% in size
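MLSMR compounds (23 nl, pin-transferred) preincubated 10 min at room temperature with a 500nM (2x) first reagent, then RGS4 at 900nM (2x) plus Transcreener GDP mix added; fluorescence polarization (620/688 nm) read before and after 90 min at 30 °C.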
PTHR1 ag – agonists of human PTHR1 parathyroid hormone receptor. Q03431. HEK293 GP2 PTHR1 cells, GloSensor cAMP luminescence, 1 h. Potency, µM (doses to about 115 µM), without a hit: at the top dose activation, most hits filed as activators. actives 0.075% (n = 410,000); note: potency is the fitted concentration of half-maximal effect; nearly all actives have a fitted effect of over 55% in size
Target sequence (Q03431 whole entry, looked up): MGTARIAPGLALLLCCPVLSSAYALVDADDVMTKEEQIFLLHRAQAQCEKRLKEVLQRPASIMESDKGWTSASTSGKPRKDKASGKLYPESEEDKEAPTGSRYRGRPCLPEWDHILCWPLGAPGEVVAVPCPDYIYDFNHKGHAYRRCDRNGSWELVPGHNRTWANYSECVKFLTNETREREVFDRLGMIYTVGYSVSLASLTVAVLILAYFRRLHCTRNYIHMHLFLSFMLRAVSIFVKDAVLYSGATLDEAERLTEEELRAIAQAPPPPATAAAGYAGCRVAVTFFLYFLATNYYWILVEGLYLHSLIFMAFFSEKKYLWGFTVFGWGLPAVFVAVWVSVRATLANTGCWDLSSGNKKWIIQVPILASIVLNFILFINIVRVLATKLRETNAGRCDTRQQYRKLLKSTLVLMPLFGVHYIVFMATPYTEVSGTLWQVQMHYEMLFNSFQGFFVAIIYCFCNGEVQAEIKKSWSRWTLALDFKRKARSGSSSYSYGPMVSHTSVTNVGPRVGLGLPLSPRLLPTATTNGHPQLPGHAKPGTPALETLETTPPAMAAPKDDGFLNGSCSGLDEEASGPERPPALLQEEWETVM
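HEK-293-derived GP2 cells expressing PTHR1 and a GloSensor cAMP reporter, 3,000/well, plated overnight, given luciferin plus IBMX (each 0.5 mM as added) for 1 h at 37 °C, then compound for 1 h at 37 °C. Luminescence was read after 15 min at room temperature.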
BRCA1 expr act – BRCA1 expression activation; MCF7-BRCA1-FFLuc reporter, luminescence, 48 h; response scale: scaled: vehicle 0%, 10 µM genistein 100%; Potency, µM (doses to about 46.1 µM), for the others: at the top dose activation, actives largely listed as activators; actives 1.1% (n = 380,000); AID 624202; note: potency is the fitted concentration of half-maximal effect; nearly all actives have a fitted effect of over 80% in size
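Using MCF7 cells harboring a BRCA1 firefly luciferase reporter, plated 2 h before compound pinning, the screen measured luminescence after 48 h incubation. Responses were normalized to DMSO and 10 microM genistein, then fitted for concentration-effect.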
D3 ag – D3 dopamine receptor (human) agonism; P35462; D3R DiscoveRx beta-arrestin cells, luminescence, 90 min; max activation, %; actives 0.58% (n = 410,000); AID 652048; in the data active = max activation above about 30%; note: 0% is about no effect
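Agonist mode: compounds and dopamine controls were applied to plated cells for 90 min at 37 degrees C after an overnight attachment at 1500 cells/well. Luminescent read-out followed 30 - 60 minutes at room temperature with DiscoveRx detection reagent.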
B2AR arrestin – recruits beta-arrestin to the human beta2-adrenergic receptor; P07550; beta-arrestin recruitment to beta2AR, cell-based reporter; Potency, µM (top dose mostly 46.1 µM), for the others: top-dose activation, most hits filed as activators; actives 0.02% (n = 330,000); AID 492947;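 note: potency is the fitted concentration of half-maximal effect; 0% = DMSO controls and full agonism = EC100 isoproterenol or metaproterenol; nearly all actives have a fitted effect of over 65% in size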
DRD3 antagonist – D3 dopamine receptor (human) antagonism | max response, negative = inhibition, % | actives 2.5% (n = 360,000) | D3R cells, DiscoveRx beta-arrestin luminescence, antagonist mode; stronger effect = lower value | P35462; in the data active = max response below about -50%; inconclusive = no clear call, values can overlap the other calls; note: % is set by controls: 0 for no effect and ±100 for the full control effect
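Cells plated overnight at 1500 cells/well, then exposed to library compounds with dopamine controls for 90 minutes at 37 degrees C. DiscoveRx reagent added for 30–60 minutes at room temperature; luminescence read, quantitative HTS format.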
* = called active by the depositor; i = inactive; ? = inconclusive; nt = not tested or not shown; ! = not confirmed by another sample; [ ] = another dose, or the depositor's remark. A selection: hits, their analogues and other compounds. The true share with any hit is near 3.7%. Unless noted, calls come from the whole dose curve; as a rule, active = well fitted curve in the direction sought with a large enough effect; inconclusive = small, poorly fitted or top-dose-only effect, or another doubt; inactive = no such curve, though single readings can be large; an effect the other way counts as inactive or inconclusive.

SMILES | RGS4 inhibitor | PTHR1 ag | BRCA1 expr act | D3 ag | B2AR arrestin | DRD3 antagonist
O=C(Nc1ccc(Cc2ccncc2)cc1)c1cccs1 | 15% | -7% | ? | 31* | 0% | -19
Cc1cc(C)cc(N(CC(=O)NC2CCCC2)C(=O)CNC(=O)c2cccs2)c1 | -17% | 10% | -27% | -3 | 0% | -4
COc1ccc(NC(=O)CN2CCC(C)CC2)cc1 | -4% | i | 32% | -20 | 0% | -69*
COC(=O)c1ccccc1OCCCCN1CC(C)OC(C)C1 (stereo unspecified) | -12% | -21% | -11% | 0 | -1% | -29
CC(=O)OCC(=O)NCCCOc1cccc(CN2CCCCC2)c1 | -4% | i | -4% | -67 | nt | -81*
CC(C)n1nnc(-c2ccc(OCc3ccccc3F)cc2)n1 | 28% | -8% | 4.5µM* | 4 | 0% | 5
CCCCNC(=O)Oc1cccc(N2CCCC2=O)c1 | -31% | i | 2% | 5 | 0% | -69*
CCCCN1CC(c2nc3ccccc3n2CCCCOc2c(C)cccc2C)CC1=O (stereo unspecified) | 5% | -6% | -35% | -14 | nt | nt
CC(C)N(c1ccccc1)c1ccc(NC(=S)NCCN(C)C)cc1 | -23% | i | -30% | -13 | 0% | -73*
CCOC(=O)c1c(-c2ccc(C)cc2)csc1NC(=O)c1ccc(N2C(=O)CCC2=O)cc1 | -31% | -5% | -3% | 1 | -1% | 10
CC(C)COC(=O)N(C)C[C@H]1OCc2cnnn2CCCC(=O)N([C@H](C)CO)C[C@@H]1C | nt | -32% | 9% | 1 | nt | 2
COc1ccc(-c2nc(C#N)c(N3CCc4ccccc4C3)o2)cc1OC | 26% | -4%[57.5 µM] | -78% | 36* | 0% | 53
CN(CCOC(=O)c1cccc(F)c1)Cc1ccccc1 | 12% | i | -1% | -6 | 0% | -88*
CCOC(=O)N1CCC(N2CCN(S(=O)(=O)CC)CC2)CC1 | 18% | -6%[57.5 µM] | -7% | -5 | 0% | -133*
CCOc1ccc(S(=O)(=O)N(C)c2ccc(OCC(=O)NCC3CCCO3)cc2)cc1 (stereo unspecified) | 9% | -7% | 18% | -1 | 0% | 6
COc1ccc(NC(=O)c2ccc3oc(=O)c(S(=O)(=O)c4ccc(C)cc4)cc3c2)cc1OC | -29% | -10% | nt | -6 | nt | nt
O=C(N1CCN(CCO)CC1)N1c2ccccc2CCc2ccccc21 | -3% | i | 13% | -6 | -1% | -22
Nc1nc(-c2cccc(Br)c2)cs1 | -50% | 5.6µM* | 11µM* | 9 | -1% | 44
O=C(Cn1nc2c(cc1=O)CCCC2)Nc1ccc(F)cc1F | -15% | -8% | nt | 2 | nt | nt
Cc1ccc(Nc2cc(-n3nc(C)cc3C)ncn2)c(C)c1 | -12%[11.4 µM] | i | 1% | -1 | 1% | 8
CC(=O)OCC(=O)[C@@]12N=C(C)O[C@@H]1C[C@H]1[C@@H]3CCC4=CC(=O)C=C[C@]4(C)[C@H]3[C@@H](O)C[C@@]12C | nt | nt | nt | -2 | nt | nt
CCCOC(=O)c1c(-c2ccc(OC)cc2)oc2ccc(-c3ccc(OC)nc3)cc12 | ? | 17% | 0% | 30 | -1% | 91
COc1ccccc1N1CCN(C(=O)c2ccc3nc(-c4ccco4)c(-c4ccco4)nc3c2)CC1 | -19% | -30% | -80% | 3 | 0% | 11
C/C=C/c1cccc(-c2nc(C(=O)N3CCOCC3)cc3c2[C@@H](CCO)N(C(=O)NC(C)C)C3)c1 | nt | 1% | 14% | -8 | nt | 0
O=C(CCN1CCN(c2ccc(Cl)cc2)CC1)Nc1nccs1 | -14% | -23% | 4% | 8 | 0% | -66*
SMILES | RGS4 inhibitor | PTHR1 ag | BRCA1 expr act | D3 ag | B2AR arrestin | DRD3 antagonist
CCCCN(CC)CCNC(=S)Nc1ccc2nc(N3CCN(C)CC3)cc(C)c2c1 | -16% | i | -49% | -31 | ? | ?
CC(C)(C)C1CCc2c(sc3nc(-c4cc5cc(Br)ccc5oc4=O)[nH]c(=O)c23)C1 (stereo unspecified) | 41% | -10% | nt | 6 | nt | nt
CCOC(=O)c1[nH]cnc1C(=O)NC1CCN(C(=O)OC(C)(C)C)CC1 | 2% | i | 10% | 34* | 0% | 11
O=C(Nc1ccc2ccccc2c1)c1cccnc1 | -18% | -5%[57.5 µM] | ? | 3 | 0% | 15
NC(=O)OC[C@@H]1[C@H](NC(=O)/C(=N\OCC(=O)O)c2csc(N)n2)C(=O)N1S(=O)(=O)O | nt | nt | nt | 1 | nt | nt
COC(=O)c1sc2ccccc2c1NC(=O)c1ccc(S(=O)(=O)N2CCCCC2)cc1 | -4% | i | 2% | 38* | 0% | 7
CC(=O)Nc1ccc(N2CCCC(C)C2)c([N+](=O)[O-])c1 (stereo unspecified) | 14% | -4% | -15% | -12 | 0% | -55*
CC(C)(C)Nc1nc2cc([N+](=O)[O-])ccc2o1 | 14% | -26% | 22% | -13 | 0% | -8
COC(=O)c1ccc(NC(=O)Nc2ccc(F)cc2F)cc1 | -2% | -18% | 3.2µM* | -3 | 0% | 13
O=C(Nc1cccc(OC(F)(F)F)c1)C1Cc2c(-c3ccc4c(c3)OCO4)ccnc2O1 (stereo unspecified) | nt | -16% | 0% | -9 | nt | -55*
Cc1ccc(N=C2C(=S)N(c3ccc(C)cc3)C(=N)N2/N=C/c2ccc(Cl)cc2)cc1 | -38% | -11%[57.5 µM] | 72% | 0 | 0% | -51*
O=C1NC[C@H](c2ccccc2)OC(=O)[C@H](Cc2ccc(F)cc2)C/C=C\C[C@@H]1CC(=O)N(CCO)Cc1ccccc1 | 13% | -27% | -31% | 0 | 0% | 34
Cc1cc(NC(=O)c2cccc(S(=O)(=O)N3CCCCCC3)c2)n(-c2ccccn2)n1 | -1% | ? | -1% | -7 | 0% | -55*
Cc1cc(NC2CCCCC2)nc2ccccc12 | 7% | ? | 3% | 4 | 1% | -67*
Nc1c(C(=O)c2ccccc2)oc2ccccc12 | 20% | -57% | 19% | -2 | 0% | -5
COc1cc(OC)c(OC)cc1CN1CCCC(C(=O)N2CCCC2)C1 (stereo unspecified) | -24% | -11% | -6% | 11 | 0% | -12
Cc1cccc(N2CCN(C(=O)/C=C/c3cccs3)CC2)c1C | -17% | -2% | 12% | 43* | 0% | 3
O=C1N(Cc2cccc(Cl)c2)C[C@@H]2C[C@@H](c3ccc4nonc4c3)N3CCC[C@@]123 | -8% | -16% | -21% | -3 | 0% | -9
